# Laboratory results taken from PubChem BioAssay.
# Unmarked numbers belong to inactive results. Cut-off read from the data, not from the text of the source: active = nuclear beta-catenin stimulation mostly above about 4.2% (no sharp cut-off); inactive = mostly below about 10%.
# Experiment: stimulators of nuclear beta-catenin in C2C12, primary screen, imaging, WNT3A-conditioned medium, mouse C2C12, NPC library (AID 1117326); note: reference of the scale not given here
# Details: at 10 µM, hits give high values
row,Structure (SMILES),nuclear beta-catenin stimulation
1,COP(=S)(OC)Oc1ccc(S(=O)(=O)N(C)C)cc1,-1.9%
2,Nc1ccccc1C(=O)OCC(O)CO (stereo unspecified),3.1%
3,C[N+]1(CCF)[C@@H]2CC[C@H]1CC(OC(=O)C(O)(c1ccccc1)c1ccccc1)C2 (stereo partly specified),-2.1%
4,Nc1ccccc1,0.6%
5,CCOC(=O)NC(O)C(Cl)(Cl)Cl (stereo unspecified),-0.2%
6,Oc1ccc(Cl)cc1Cc1ccccc1,0.2%
7,C[C@]12C[C@@H]3S[C@H]3C[C@@H]1CC[C@H]1[C@H]3CC[C@@H](O)[C@@]3(C)CC[C@@H]12,-1%
8,C[C@]12CC[C@H]3[C@@H](CCC4=CC(=O)CC[C@@H]43)[C@@H]1CC[C@@H]2OC(=O)CCc1ccco1,2.9%
9,O=C1OC(c2ccc(O)c(S(=O)(=O)O)c2)(c2ccc(O)c(S(=O)(=O)O)c2)c2c(Br)c(Br)c(Br)c(Br)c21,3.3%
10,COc1cc(CC#N)cc(OC)c1OC,0%
11,CC(C)=CC1C(C(=O)OCN2C(=O)C3=C(CCCC3)C2=O)C1(C)C (stereo unspecified),2.5%
12,COP(=S)(OC)Oc1ccc(S(N)(=O)=O)cc1,0.4%
13,CN1C2CCC(C)(C)C1CC(OC(=O)C(O)(c1cccs1)c1cccs1)C2 (stereo unspecified),-1.7%
14,C[C@]12CC[C@H]3[C@@H](CC=C4C[C@@H](O)CC[C@@]43C)[C@@H]1CC[C@@H]2O,2.9%
15,CN1CCC(O)(c2ccc(F)cc2)C(C(=O)c2ccc(F)cc2)C1 (stereo unspecified),20.8%
16,CC(=O)O[C@H]1C[C@H](O[C@H]2[C@@H](O)C[C@H](O[C@@H]3[C@@H](O)C[C@H](O[C@H]4CC[C@@]5(C)[C@H](CC[C@@H]6[C@H]5C[C@@H](O)[C@]5(C)[C@@H](C7=CC(=O)OC7)CC[C@]65O)C4)O[C@@H]3C)O[C@@H]2C)O[C@H](C)[C@H]1O[C@@H]1O[C@H](CO)[C@@H](O)[C@H](O)[C@@H]1O,1.6%
